According to PubChem BioAssay (NCATS):
Unmarked numbers belong to inactive results. Calls follow the shape of the full dose curve.

Target: Glucocorticoid receptor (Homo sapiens) (UniProt P04150)
Test: GR-EFC Redistribution (AID 451)
Details: CHO-K1 GR-EFC translocation, beta-gal luminescence, 2 h
Description: NIH Molecular Libraries Screening Centers Network [MLSCN]
NIH Chemical Genomics Center [NCGC]
The glucocorticoid receptor (GR) is a cytoplasmic receptor that belongs to the nuclear receptor family of ligand-dependent transcription factors. Upon glucocorticoid binding to its receptor, the glucocorticoid-GR complex translocates into the nucleus, where it binds as a dimer to specific DNA sequences (glucocorticoid response elements), enhancing or suppressing transcription of a wide variety of glucocorticoid-responsive genes. In addition to their important roles in normal physiology and metabolism, glucocorticoids are administered exogenously as treatments for a wide variety of allergic, autoimmune, and neoplastic conditions. Identification of compounds that modulate aspects of GR signalling would be useful in dissecting glucocorticoid response pathways as well as developing GR modulators with more targeted clinical effects.
Traditionally, GR modulators have been identified using receptor binding or direct transactivation assays. However, assays for glucocorticoid-dependent nuclear translocation can also be used to screen for compounds affecting GR signaling.
Immunocytochemical staining has been used to assay for GR translocation, but is not suitable for high throughout screening due to the multiple reagent addition and wash steps required. Recently, a novel cell-based GR assay in Enzyme Fragment Complementation (EFC) format was developed by DiscoveRx (Fremont, CA). The assay uses EFC of b-galactosidase (b-gal) as an indicator of GR-translocation in engineered CHO-K1 biosensor cells. The enzyme acceptor (EA) fragment of b-gal resides in the nucleus , as designed through the use of a proprietary set of sequence additions and modifications. The small peptide enzyme donor (ED) fragment of b-gal is fused directly to the C-terminus of GR, and is localized in the cytoplasm is the absence of receptor signaling. Upon binding to a GR ligand, the complex translocates to the nucleus, where intact enzyme activity is restored by complementation and b-gal activity is detected. We optimized this GR-EFC assay in homogenous 1536-well plate assay format for high throughput screening.
NCGC Assay Protocol Summary:
CHO-K1 cells stably expressing NLS-enzyme acceptor fragment (EA) of b-gal and GR-enzyme donor (ED) fragment of b-gal were maintained in F12 medium (Invitrogen, Carlsbad, CA) at 37 Celsius degrees under a humidified atmosphere containing 5% CO2 and 95% air. The medium contained 10% FBS, 2 mM L-glutamine, 50 U/ml penicillin 50 ug/ml streptomycin, and 250 ug/ml hygromycin and 500 ug/ml G418 (Invitrogen).
GR-translocation was measured beta-gal enzyme activity using the PathHunter Detection Kit containing cell membrane permeablizing reagent and beta-gal substrate (DiscoveRx, Fremont, CA). All compounds were screened as titrations from 0.6 nM to 46 uM final concentration. The assay was performed in 1536-well format as follows:
5 uL cell suspension (1,000 cells)/well
Incubation at 37 Celsius degrees for two hours
1.25 uL 1X detection buffer from the kit supplied by DiscoveRx
Incubation at room temperature for one hour
Read plate in luminescence mode in ViewLux plate reader (PerkinElmer)
Keywords: NIH Roadmap, MLSCN, MLI, MLSMR, GR-EFC, GREFC, qHTS, NCGC
Potency is read from the fitted curve at half-maximal effect.

Glucocorticoid receptor (Homo sapiens), sequence (P04150 whole entry, looked up): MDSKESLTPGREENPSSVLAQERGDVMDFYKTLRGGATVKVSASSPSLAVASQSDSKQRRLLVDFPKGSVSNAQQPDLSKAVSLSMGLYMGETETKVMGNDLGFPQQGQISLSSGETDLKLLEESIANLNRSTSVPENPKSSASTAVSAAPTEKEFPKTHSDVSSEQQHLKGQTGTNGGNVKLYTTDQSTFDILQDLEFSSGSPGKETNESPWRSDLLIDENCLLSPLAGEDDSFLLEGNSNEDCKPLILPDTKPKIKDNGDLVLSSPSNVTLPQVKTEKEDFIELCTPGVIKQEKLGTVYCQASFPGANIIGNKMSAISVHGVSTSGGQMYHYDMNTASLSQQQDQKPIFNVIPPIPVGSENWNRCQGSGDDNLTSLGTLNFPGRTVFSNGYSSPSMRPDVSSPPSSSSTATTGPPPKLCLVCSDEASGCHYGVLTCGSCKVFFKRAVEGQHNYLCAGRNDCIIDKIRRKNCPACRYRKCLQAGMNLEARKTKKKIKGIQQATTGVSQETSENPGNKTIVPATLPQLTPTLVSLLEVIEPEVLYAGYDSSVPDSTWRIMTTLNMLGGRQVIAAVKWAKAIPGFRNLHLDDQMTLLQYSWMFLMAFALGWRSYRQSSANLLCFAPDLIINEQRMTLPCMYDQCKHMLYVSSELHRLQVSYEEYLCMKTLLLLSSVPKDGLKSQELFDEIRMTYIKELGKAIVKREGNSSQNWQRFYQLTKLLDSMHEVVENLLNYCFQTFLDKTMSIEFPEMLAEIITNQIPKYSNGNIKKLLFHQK

Row | Structure (SMILES) | Potency [µM]
1 | COc1ncc2nc(CCc3ccccc3)c(=O)n(C3CC3)c2n1 | > 46
2 | Cc1nc2cnc(N3CCOCC3)nc2n(Cc2ccc(F)cc2)c1=O | > 46
3 | Cc1cnc(CNc2ncncc2-c2cccnc2)cn1 | > 46
4 | Cc1ccccc1-c1cncnc1N(C)Cc1ccco1 | > 46
5 | COc1ccc(NC(=O)N2CC[C@@]3(CCCN(C(=O)c4cccn4C)C3)C2)cc1 | > 46
6 | O=C(c1csnn1)N1CCC2(CC1)CN(Cc1cc(C(F)(F)F)cc(C(F)(F)F)c1)C2 | > 46
7 | c1ccc2c(N3CCNCC3)nc(-c3ccc4c(c3)OCO4)nc2c1 | > 46
8 | Cc1cccc(CNc2cc(-c3c(C)noc3C)ncn2)c1 | > 46
9 | Cc1nc2cnc(OCc3ccccc3)nc2n(C)c1=O | > 46
10 | CN1CCN(c2nc(-c3ccc4c(c3)OCO4)nc3ccccc23)CC1 | > 46
11 | CC(=O)N1CCC[C@@]2(CCN(c3ccncc3)C2)C1 | > 46
12 | CS(=O)(=O)N1CCC[C@@]2(CCN(c3ccccc3)C2)C1 | > 46
13 | COc1ccc(-n2c(=O)c(-c3cccs3)nc3cncnc32)cc1 | > 46
14 | O=c1cnc2cnc(Nc3ccccc3)nc2n1C1CC1 | > 46
15 | Cn1cc(-c2nc3cnc(Oc4ccccc4)nc3n(C)c2=O)c2ccccc21 | > 46
16 | O=c1c(-c2ccc(F)cc2)nc2cnc(Oc3ccccc3)nc2n1C1CC1 | > 46
17 | COC(=O)N1CCC2(CCCN(c3ccc(-c4ccccc4)cc3)C2)CC1 | > 46
18 | Cc1nc2cnc(Nc3ccccc3)nc2n(C2CC2)c1=O | > 46
19 | O=C(c1cc(C(F)(F)F)cc(C(F)(F)F)c1)N1CCC2(CCN(Cc3nccs3)CC2)CC1 | > 46
20 | CN(C)C(=O)c1ccc(-c2ccc3ncnc(N(C)C)c3c2)cc1 | > 46

Row | Structure (SMILES) | Potency [µM]
21 | O=c1c(-c2cc(F)cc(F)c2)nc2cncnc2n1Cc1ccccc1 | > 46
22 | O=C(c1ccncc1)N1CCC2(CC1)CCN(c1ccccc1)CC2 | > 46
23 | Cn1c(=O)c(-c2ccc(Cl)cc2)nc2cnc(Nc3ccccc3)nc21 | > 46
24 | O=C(Nc1cccc(F)c1)N1CC2(CCN(S(=O)(=O)c3ccccc3)CC2)C1 | > 46
25 | COc1cccc(Cn2c(=O)c(-c3ccc(F)cc3)nc3cnc(N(C)C)nc32)c1 | > 46
26 | c1ccc(-c2cccc(N3CC4(CCNCC4)C3)c2)cc1 | > 46
27 | CN(C)C(=O)c1ccc(-c2cc(-n3ccnc3)ncn2)cc1 | > 46
28 | Cc1ccccc1-c1nc(NCc2cccs2)c2ccccc2n1 | > 46
29 | COc1ccccc1CN1CCCC2(CCN(S(C)(=O)=O)CC2)C1 | > 46
30 | CCNc1ncc2nc(C)c(=O)n(-c3ccc(OC)cc3)c2n1 | > 46
31 | CC(C)NC(=O)N1CCC2(CC1)CCN(C(=O)c1ccco1)CC2 | > 46
32 | O=c1c(-c2ccc(F)cc2)nc2cnc(N3CCNCC3)nc2n1-c1ccccc1 | > 46
33 | O=c1cnc2cnc(N3CCOCC3)nc2n1C1CC1 | > 46
34 | CCNc1ncc2nc(-c3cc(F)cc(F)c3)c(=O)n(C)c2n1 | > 46
35 | COCCn1c(=O)c(-c2ccc(Cl)cc2)nc2cnc(OCc3ccccc3)nc21 | > 46
36 | Cn1cccc1C(=O)N1CCC[C@@]2(CCN(Cc3ccccc3)C2)C1 | > 46
37 | O=S(=O)(c1ccccc1)N1CCC2(CC1)CN(c1ncccn1)C2 | > 46
38 | COc1ccc(CNc2ncnc3ccc(-c4cccc(C#N)c4)cc23)c(OC)c1 | > 46
39 | COc1ccc(NC(=O)N2CCCC3(CCN(C(=O)c4csnn4)CC3)C2)cc1 | > 46
40 | CC(=O)NCCNc1cc(-c2ccccc2C(F)(F)F)ncn1 | > 46
